Shown are actives, neighbours in structure and some others; about 1.9% of the full set was active somewhere.
DSG3 Ab inh = inhibitors of pemphigus antibody binding to DSG3, primary screen, biochemical, bead-based, flow cytometry, scFv-GFP | DSG3-coupled beads, scFv-anti-DSG3-GFP binding; active compounds read low | binding (percent of control), % at 10 µM | hit rate 0.48% among 310,000;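 active = binding more than 3 SD below its plate's average and above zero; inconclusive = below that plate limit but binding exactly zero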;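 also: hits lower antibody fragment binding to DSG3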
CaV13 ICDI inh = Primary screen for inhibitors of IQ motif and Ca2+-dependent inactivation inhibitor domain binding in CACNA1D, Förster resonance energy transfer in living cells, …; HEK cells, CFP/YFP FRET ICDI-IQ, plate reader, 10 min; percent FRET-ratio fall versus neutral wells; inhibition, % at 12.3 µM; hit rate 0.098% among 340,000;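 active = mean replicate inhibition of at least 30% and at least 1% of replicates passing that level; inconclusive = only one of the two criteria is met; inactive = neither criterion is met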;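 also: 0% = median of the neutral control wells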
N-glyco inh = increase of ERlucT glycosylation luciferase signal, primary screen, N-linked glycosylation inhibitor project, D54 ERlucT cells, luminescence, set 2; D54 ERlucT glycosylation luciferase reporter, 24 h; percent of 100 nM tunicamycin response; reporter increase, % at 12.5 µM; hit rate 0.23% among 360,000; AID 588692, 2011;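 active = mean luciferase reporter signal, scaled so untreated is 0 and the glycosylation-blocking control 100, at or above a set limit in every replicate; inconclusive = mean reaches the limit but not every replicate does; inactive = mean below the limit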;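 also: luciferase carries N-glycosylation sites so blocking glycosylation raises the light; 0% = median of neutral control wells and 100% = median of 100 nM tunicamycin wells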
Vif inh = HIV Vif self-association inhibitors, primary screen, imaging, HEK293T, single point. HEK293T cells, Vif self-association by quenched fluorescence, 24 h. inhibition, % at 7.49 µM. hit rate 0.35% among 340,000. AID 602346, 2012; in the data active = inhibition above about 50%, passing the limit was not always enough; inconclusive = no clear call, values can overlap the other calls; inactive = below about 31%
NSD2 inh = NSD2 histone methyltransferase inhibitors, primary screen, biochemical, AlphaScreen, single concentration, set 2; AID 743445, 2014; inhibition, % at 12.5 µM; hit rate 0.54% among 310,000; Histone-lysine N-methyltransferase NSD2 (Homo sapiens), O96028; NSD2 peptide methylation, 120 min; in the data active = inhibition above about 50%
Target sequence (O96028 whole entry, looked up): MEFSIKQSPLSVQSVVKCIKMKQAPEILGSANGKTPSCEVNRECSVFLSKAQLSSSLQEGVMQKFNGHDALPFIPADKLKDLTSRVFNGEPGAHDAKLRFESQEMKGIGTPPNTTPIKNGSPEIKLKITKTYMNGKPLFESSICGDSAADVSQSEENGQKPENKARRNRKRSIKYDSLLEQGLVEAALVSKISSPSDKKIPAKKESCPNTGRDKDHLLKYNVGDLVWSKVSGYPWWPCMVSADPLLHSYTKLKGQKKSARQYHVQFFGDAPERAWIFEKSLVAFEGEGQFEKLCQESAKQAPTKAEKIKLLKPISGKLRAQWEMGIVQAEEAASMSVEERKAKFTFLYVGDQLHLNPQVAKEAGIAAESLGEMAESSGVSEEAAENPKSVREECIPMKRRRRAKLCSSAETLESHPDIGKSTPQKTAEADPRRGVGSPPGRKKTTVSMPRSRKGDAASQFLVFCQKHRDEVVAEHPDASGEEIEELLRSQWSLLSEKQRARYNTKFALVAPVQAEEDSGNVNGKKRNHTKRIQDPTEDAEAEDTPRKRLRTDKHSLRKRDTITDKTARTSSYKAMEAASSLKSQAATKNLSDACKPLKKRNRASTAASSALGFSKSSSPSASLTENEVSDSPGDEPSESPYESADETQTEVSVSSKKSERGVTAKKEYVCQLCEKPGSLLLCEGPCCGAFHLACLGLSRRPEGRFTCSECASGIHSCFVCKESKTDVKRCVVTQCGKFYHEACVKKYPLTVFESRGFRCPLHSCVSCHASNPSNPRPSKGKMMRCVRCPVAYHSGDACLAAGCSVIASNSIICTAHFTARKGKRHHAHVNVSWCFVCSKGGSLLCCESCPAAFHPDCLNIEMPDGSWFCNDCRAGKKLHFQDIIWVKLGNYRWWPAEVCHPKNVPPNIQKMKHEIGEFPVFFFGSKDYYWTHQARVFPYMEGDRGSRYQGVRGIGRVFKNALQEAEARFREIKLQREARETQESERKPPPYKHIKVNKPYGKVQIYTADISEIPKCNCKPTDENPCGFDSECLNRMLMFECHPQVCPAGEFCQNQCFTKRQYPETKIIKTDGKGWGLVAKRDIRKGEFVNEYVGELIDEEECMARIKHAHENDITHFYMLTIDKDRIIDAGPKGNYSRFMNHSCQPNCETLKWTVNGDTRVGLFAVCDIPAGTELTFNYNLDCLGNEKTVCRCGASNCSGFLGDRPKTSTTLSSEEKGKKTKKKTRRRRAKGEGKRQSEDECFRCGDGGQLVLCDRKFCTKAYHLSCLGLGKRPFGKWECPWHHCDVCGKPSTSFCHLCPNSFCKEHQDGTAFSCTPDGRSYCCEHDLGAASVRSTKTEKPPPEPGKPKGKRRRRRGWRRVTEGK
ATG4B inhibitor = ATG4B protease inhibitors, primary screen, biochemical, fluorescence, uHTS; Cysteine protease ATG4B (Homo sapiens), Q9Y4P1; ATG4B cleavage of LC3-PLA2, NBD-HPC fluorescence, 1 h; inhibition, % at 8.33 µM; hit rate 0.51% among 340,000; AID 504462, 2011; in the data active = inhibition above about 40%
Starred values were filed as active, the others as inactive; ? = inconclusive; . = no result shown.

SMILES	DSG3 Ab inh	CaV13 ICDI inh	N-glyco inh	Vif inh	NSD2 inh	ATG4B inhibitor
O=C(Cn1cnc2c(nnn2Cc2ccc(Cl)cc2)c1=O)c1ccccc1	61.7*	-5.9	-0.7	1.5	.	-1.9
COC(=O)C1=C(C)N(Cc2ccccc2)C(=S)NC1c1ccc(-c2ccccc2)cc1 (stereo not drawn)	.	-4.0	.	.	-0.3	.
COC(=O)c1ccc(SC2CCCCC2)c([N+](=O)[O-])c1	95.2	-7.6	-3.8	125.0*	3.9	6.8
O=C(/C=C/Sc1ccccc1)c1ccc(Cl)cc1	119.2	-7.1	43.8*	10.7	0.5	-4.8
Cc1cccn2c(=O)c3cc(C(=O)N4CCCCC4)sc3nc12	94.4	-6.8	33.6*	-1.6	-6.9	2.5
O=S(=O)(NCc1ccc(Cl)cc1)c1cnc[nH]1	103.5	-5.4	-1.3	.	-6.5	-10.0
COc1ccc(Oc2c(OC)cc(NCc3ccc(CN)cc3)c3ncccc23)cc1	104.6	-6.0	1.5	.	76.5*	.
COC(=O)c1cc(NC(=O)COC(=O)CCc2nc3ccccc3c(=O)[nH]2)cc(C(=O)OC)c1	64.8*	-6.3	1.4	-0.5	8.5	5.0
COc1ccc(C=CC(=O)c2ccc([N+](=O)[O-])cc2)cc1	90.5	-2.7	-2.9	7.3	-2.3	-7.0
CCOC(=O)c1cnc2c(C)c(Cl)ccc2c1NCCCN1CCOCC1	117.2	-21.0	1.8	1.8	-2.9	-2.5
CCOC(=O)CNC(=O)c1ccc2[nH]c3c(c2c1)CCCC3	79.8	-9.6	2.0	71.9*	1.1	-10.8
N#Cc1cccc(C(=O)OCC(=O)c2ccc3c(c2)NC(=O)CO3)c1	93.5	-5.4	2.0	-13.4	-0.1	9.1
NCCCC[C@H]1NC(=O)[C@H](CCC(=O)O)NC(=O)c2cc([N+](=O)[O-])cc(I)c2OCC[C@@H](C(N)=O)NC1=O	.	.	.	.	.	44.0*
COc1ccc(-c2cn3c(C)c(C(=O)Nc4ccncc4)sc3n2)cc1	97.9	-6.6	-7.5	7.2	.	-23.5
O=C(NCc1ccccc1)c1noc2c1CCCC2	96.1	-3.9	9.5	.	-3.5	8.8
Cc1nc2c(nc1C)C(=O)c1ccccc1C2=O	89.0	-6.8	-16.3	-11.3	48.4	-0.8
COc1ccc(NC(=O)c2ccc3c(c2)OCO3)cc1Cl	46.1*	-4.9	-8.0	-15.0	-1.0	-8.2
CC(C)Oc1ccc(CN2CCC2(C)C(=O)Nc2ccc(Cl)c(Cl)c2)cc1 (stereo not drawn)	.	-6.1	-1.6	58.0*	0.7	.
O=C(c1cc(-c2ccco2)on1)N1CCN(C(c2ccccc2)c2ccccc2)CC1	103.7	-2.6	-2.8	14.8	-1.3	23.8
Fc1ccccc1Nc1ncnc2c1nnn2Cc1ccccc1	93.8	-5.2	0.5	.	-1.5	24.9
COc1ccc(CCNC(=O)COC(=O)/C=C/c2cccs2)cc1	103.7	-17.0	-0.8	-6.1	-2.1	-8.9
COc1cc(C(=O)N/N=C(\C)c2ccc3c(c2)OCO3)cc(OC)c1OC	101.5	-3.5	34.0*	2.1	-0.4	-10.4
Cc1ccnn1CCC(=O)N1CCCC(CCC(=O)NCc2ccccc2F)C1 (stereo not drawn)	98.0	-6.9	3.2	-30.3	-1.4	12.3
CCOc1ncccc1C(=O)OCc1ccccc1	103.2	0.7	-3.3	51.2*	-2.9	6.8
Cc1cccc(C(=O)Nc2ccc(S(=O)(=O)Nc3nc(C)cc(C)n3)cc2)c1	14.4*	-19.8	2.4	-2.3	0.8	-7.2
SMILES	DSG3 Ab inh	CaV13 ICDI inh	N-glyco inh	Vif inh	NSD2 inh	ATG4B inhibitor
COc1cc2c(cc1OC)/C(=C/C(=O)c1ccc(OC)c([N+](=O)[O-])c1)NCC2	89.5	-4.1	-1.8	53.0*	4.4	-10.1
C=CCn1c(SCC(=O)N2CCN(c3ccccc3)CC2)nc2c([nH]c3ccccc32)c1=O	91.3*	.	10.2	-10.6	4.1	0.1
N#Cc1ccc(-c2cccnc2)nc1SCC(=O)c1ccccc1	103.2	-15.5	-7.5	173.3*	-1.6	-6.7
COc1ccc(NC(=S)N/C(=N/S(=O)(=O)c2ccc(C)cc2)c2ccccc2)cc1	104.3	-9.8	-0.7	4.0	-2.0	-0.7
Cc1cc(OC(=O)c2cc(C(F)(F)F)cc(C(F)(F)F)c2)c([N+](=O)[O-])c(=O)[nH]1	102.0	-6.9	1.8	.	.	-9.6
COc1cc(/C=N/NC(=S)NCC2CCCO2)cc(OC)c1OC (stereo not drawn)	84.4*	-1.7	1.5	0.3	0.8	4.1
COCCCNC(=O)CCn1c(=O)c2ccccc2n(CC(=O)NCCC2=CCCCC2)c1=O	67.7*	-5.0	-0.9	-4.6	-1.0	12.6
O=C(c1cc(-c2ccc(Cl)cc2)on1)N1CCc2ccccc2C1	.	-2.9	3.1	-6.5	-4.2	-3.9
CCOC(=O)C1(Cc2cccc(OC)c2)CCN(CCO)CC1	100.3	-4.6	-1.4	66.3*	-0.6	-7.9
CC(=O)O[C@H]1C[C@@H](n2cnc3c(Cl)ncnc32)[C@@H]2OC(C)(C)O[C@@H]21	.	-6.9	.	.	.	.
CN1CCN(c2nc3c(c(=O)n(C)c(=O)n3C)n2Cc2ccc(Cl)cc2)CC1	99.2	-2.0	1.7	-0.7	14.7	0.7
CCN(CC(=O)Nc1ccc(NC(C)=O)cc1)C(=O)c1oc2ccccc2c1C	105.3	-6.6	2.7	13.3	.	0.3
CCN(c1ccccc1)S(=O)(=O)c1ccc(C(=O)Nc2cc(C)ccn2)cc1	90.4	-5.6	-1.3	0.2	-0.6	-10.8
CC(O)CNc1nc2c(c(=O)n(C)c(=O)n2C)n1Cc1cccc(C(F)(F)F)c1 (stereo not drawn)	111.6	-5.2	0.4	-17.6	4.1	-4.0
O=C(Cn1c2ccccc2c2nc3n(c(=O)c21)CCS3)Nc1ccccc1C(F)(F)F	92.8*	-0.7	0.0	-17.9	-3.6	2.8
c1ccc(-c2cc(-c3nnc4n3N=C(c3ccc5ccccc5c3)CS4)[nH]n2)cc1	103.8	-7.2	45.8*	.	2.9	-13.2
